Data as given in PubChem BioAssay AID1159580 (chemical genetic matrix, 2015).
Screen size: about 5,500 compounds; about 2,000 (36%) were called active. Another 18% or so got no clear call; they are omitted. Cut-off read from the data, not from the text of the source: active = normalized growth mostly below about 0.91 (no sharp cut-off); inconclusive = no clear call, values can overlap the other calls; inactive = mostly above about 0.92. This is one part of the list.

Assay: chemical genetic growth profiling, strain panel (AID 1159580);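 note: tested at 20 µM; growth read once vehicle control cultures reached saturation at 30 °C; 1 = growth at the plate median or of vehicle wells; lower values mean less growth of the strain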
Conditions: S. cerevisiae deletion strains, growth OD

Measured: normalized growth

CC1=NN=C(c2ccc(N)cc2)c2cc3c(cc2C1)OCO3
inactive: locus YAL013W, strain DEP1, active compounds read low 0.989 | locus YAL040C, strain CLN3, active compounds read low 0.968 | locus YCL061C, strain MRC1 (second series), active compounds read low 0.991 | locus YDR363W, strain ESC2, active compounds read low 0.986 | locus YER002W, strain NOP16, active compounds read low 0.967 | locus YMR263W, strain SAP30, active compounds read low 0.996 | locus YMR307W, strain GAS1, active compounds read low 1 | locus YNL128W, strain TEP1, active compounds read low 0.983 | locus YNL153C, strain GIM3, active compounds read low 0.957 | locus YNL175C, strain NOP13, active compounds read low 0.968 | locus YNL197C, strain WHI3, active compounds read low 0.964 | locus YNL224C, strain SQS1, active compounds read low 0.989 | locus YOR083W, strain WHI5 (second series), active compounds read low 0.936 | locus YPL055C, strain LGE1, active compounds read low 0.984

Cc1nnc2n1N=C(c1ccc(CC(C)C)cc1)C(C)S2 (stereo not given)
inactive: locus YAR019C, strain CDC15, active compounds read low 0.971 | locus YBL105C, strain PKC1, active compounds read low 0.975 | locus YBR135W, strain CKS1, active compounds read low 0.964 | locus YBR136W, strain MEC1, active compounds read low 0.975 | locus YBR160W, strain CDC28, active compounds read low 0.978 | locus YDL017W, strain CDC7, active compounds read low 0.982 | locus YDL028C, strain MPS1, active compounds read low 0.972 | locus YDL101C, strain DUN1, active compounds read low 0.965 | locus YDL108W, strain KIN28, active compounds read low 0.97 | locus YDL132W, strain cdc53, active compounds read low 0.972 | locus YDL214C, strain PRR2, active compounds read low 0.98 | locus YDR052C, strain DBF4, active compounds read low 0.977 | locus YDR054C, strain cdc34, active compounds read low 0.973 | locus YDR226W, strain ADK1, active compounds read low 0.966 | locus YDR477W, strain SNF1, active compounds read low 0.975 | locus YER123W, strain YCK3, active compounds read low 0.941 | locus YER133W, strain GLC7, active compounds read low 0.972 | locus YFL009W, strain cdc4, active compounds read low 0.971 | locus YFL029C, strain CAK1, active compounds read low 0.971 | locus YFR003C, strain YPI1, active compounds read low 0.978 | locus YFR019W, strain FAB1, active compounds read low 0.986 | locus YFR028C, strain CDC14, active compounds read low 0.969 | locus YGR040W, strain KSS1, active compounds read low 0.979 | locus YGR052W, strain FMP48, active compounds read low 1.05 | locus YGR092W, strain DBF2, active compounds read low 0.971 | locus YHR030C, strain SLT2, active compounds read low 1.08 | locus YHR079C, strain IRE1, active compounds read low 1.05 | locus YHR082C, strain KSP1, active compounds read low 1.05 | locus YHR205W, strain SCH9, active compounds read low 0.977 | locus YIL147C, strain SLN1, active compounds read low 0.964 | locus YJL095W, strain BCK1, active compounds read low 1.06 | locus YJL128C, strain PBS2, active compounds read low 0.931 | locus YJL157C, strain FAR1, active compounds read low 0.983 | locus YJR016C, strain ILV3, active compounds read low 0.98 | locus YJR066W, strain TOR1 (second series), active compounds read low 0.971 | locus YJR066W, strain TOR1, active compounds read low 1.07 | locus YKL048C, strain ELM1, active compounds read low 0.979 | locus YKL067W, strain YNK1, active compounds read low 0.98 | locus YKL101W, strain HSL1, active compounds read low 0.985 | locus YKL193C, strain SDS22, active compounds read low 0.972 | locus YKL203C, strain TOR2, active compounds read low 1.04 | locus YLR113W, strain HOG1, active compounds read low 0.973 | locus YLR133W, strain CKI1, active compounds read low 0.985 | locus YLR403W, strain SFP1, active compounds read low 0.965 | locus YML070W, strain DAK1, active compounds read low 0.968 | locus YMR001C, strain CDC5, active compounds read low 0.974 | locus YMR205C, strain PFK2 (second series), active compounds read low 0.986 | locus YMR277W, strain FCP1, active compounds read low 0.975 | locus YNL006W, strain LST8, active compounds read low 0.986 | locus YNL020C, strain ARK1, active compounds read low 0.997 | locus YNL161W, strain CBK1, active compounds read low 0.977 | locus YNL183C, strain NPR1, active compounds read low 1.05 | locus YNL207W, strain RIO2, active compounds read low 0.98 | locus YNL222W, strain SSU72, active compounds read low 0.97 | locus YNL307C, strain MCK1 (second series), active compounds read low 0.97 | locus YOL078W, strain AVO1, active compounds read low 0.977 | locus YOL136C, strain PFK27, active compounds read low 0.975 | locus YOR061W, strain CKA2, active compounds read low 0.972 | locus YOR119C, strain RIO1, active compounds read low 0.982 | locus YOR231W, strain MKK1, active compounds read low 1.04 | locus YOR329C, strain SCD5, active compounds read low 0.98 | locus YPL031C, strain PHO85, active compounds read low 0.983 | locus YPL153C, strain RAD53, active compounds read low 0.956 | locus YPL204W, strain HRR25, active compounds read low 0.96 | locus YPL209C, strain IPL1, active compounds read low 0.98 | locus YPL256C, strain CLN2, active compounds read low 1.02 | locus YPR025C, strain CCL1, active compounds read low 0.969 | locus YPR106W, strain ISR1, active compounds read low 0.979 | locus YPR111W, strain DBF20, active compounds read low 0.967 | strain NNK1, active compounds read low 0.978 | strain TSCII, active compounds read low 0.972
